# The list is not random: actives were taken first. Their share in the collection is about 27%.
# CYP2C19 inhib: inhibitors of human CYP2C19. inhibition, % at 5 µM. 96,000 tested, 21% active. CYP2C19 Supersomes, luciferin-H EGE luminescence, 30 min;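 active = CYP2C19 inhibition above a set limit at 5 µM in the primary screen, cut at about 50% in these data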;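 note: plate controls were negative control wells for no effect and 2.5 mM tranylcypromine positive control for full effect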
# Target sequence (P33261 whole entry, looked up): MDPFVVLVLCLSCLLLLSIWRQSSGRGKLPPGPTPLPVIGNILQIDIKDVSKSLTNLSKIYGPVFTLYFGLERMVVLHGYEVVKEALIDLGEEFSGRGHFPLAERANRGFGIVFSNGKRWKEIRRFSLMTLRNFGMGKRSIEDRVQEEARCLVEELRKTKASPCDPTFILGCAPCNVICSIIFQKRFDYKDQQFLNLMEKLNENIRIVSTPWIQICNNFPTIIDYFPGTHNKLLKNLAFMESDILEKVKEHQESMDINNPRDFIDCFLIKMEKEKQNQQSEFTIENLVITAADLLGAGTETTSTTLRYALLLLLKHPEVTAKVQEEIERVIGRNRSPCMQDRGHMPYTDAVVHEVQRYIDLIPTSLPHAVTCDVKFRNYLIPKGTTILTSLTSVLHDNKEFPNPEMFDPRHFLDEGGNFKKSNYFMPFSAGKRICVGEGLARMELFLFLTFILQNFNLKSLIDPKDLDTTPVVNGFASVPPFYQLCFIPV
# CYP2C9 inhib: human CYP2C9 inhibition; P11712; CYP2C9 Supersomes, luciferin-H conversion, luminescence; inhibition, % at 5 µM; 96,000 tested, 20% active; AID 777;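 active = blocking of liver enzyme CYP2C9 beyond about 50% at 5 µM, limit read from the data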
# CYP2C9 activ: CYP2C9 (human) activation; activation factor at 5 µM; 96,000 tested, 1.4% active; recombinant CYP2C9, luciferin-H conversion, luminescence; hits give high values; factor 1 = untreated enzyme, 0 = blocked; P11712;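 active = activation factor of 2 or more for CYP2C9 at a 5 µM dose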;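 note: 0 = sulfaphenazole-blocked wells and 1 = vehicle-only wells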
# CYP2C19 act: activators of human cytochrome P450 2C19; recombinant CYP2C19, luciferin-H EGE luminescence; hits give high values; 0 = fully inhibited enzyme, 1 = untreated enzyme; 96,000 tested, under 10 active; activation factor at 5 µM; P33261;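 active = activation factor of at least 2 at 5 µM in the primary screen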;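 note: 0 = wells with 2.5 mM tranylcypromine and 1 = vehicle-only wells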
# sEH act: activators of human soluble epoxide hydrolase | purified human sEH enzymatic activity, activator screen | activation, % at 2 µM | 91,000 tested, 0.04% active; in the data active = activation above about 37%
# sEH inh: soluble epoxide hydrolase (human) inhibition | P34913 | recombinant human sEH enzymatic activity assay | inhibition, % at 2 µM | 91,000 tested, 0.34% active; in the data active = inhibition above about 80%
# Numbers without * were called inactive; x = not tested or not shown.
SMILES,CYP2C19 inhib,CYP2C9 inhib,CYP2C9 activ,CYP2C19 act,sEH act,sEH inh
Cc1nnc(SCC(=O)Nc2sc3c(c2C#N)CCCC3)[nH]c1=O,-1.0,79.4*,0.2,1,-3.5,2.3
CCOC(=O)c1nnc(-c2ccc(C)cc2)nc1Sc1ccccc1Cl,43.7,10.4,0.9,0.6,2.2,-2.0
CC(C)Oc1ccc(C2c3c(oc4ccccc4c3=O)C(=O)N2CCCN2CCOCC2)cc1 (stereo unspecified),48.9,51.3*,0.5,0.5,11.0,-12.1
COC(=O)C(C)n1cnc2c(nnn2-c2ccc(OC)cc2)c1=O (stereo unspecified),0.9,11.0,0.9,1,6.2,-9.3
CCn1c(-c2ccccc2Cl)nn(CC(=O)Nc2ccccc2OC)c1=S,90.6*,-31.4,1.3,0.1,-10.4,12.7
CCCCN(C(=O)NC(=O)Nc1nc2ccc(OC)cc2s1)S(C)(=O)=O,3.3,15.6,0.8,1,-1.5,1.5
COc1ccc(CC(=O)OCC(=O)Nc2ncc(Cl)cc2Cl)cc1OC,51.4*,15.9,0.8,0.5,-10.4,10.0
COc1ccc(N(CC(=O)NCc2cccs2)S(=O)(=O)c2c(C)n[nH]c2C)cc1,73.2*,31.8,0.7,0.3,x,x
COc1cccc(C2=CC(c3ccccc3)n3nnnc3N2)c1 (stereo unspecified),82.2*,79.4*,0.2,0.2,0.5,-2.0
Cc1cc(C)nc(N2CCC(C(=O)Nc3cccc(C(F)(F)F)c3)CC2)n1,31.7,-34.2,1.3,0.7,x,x
C/C(N)=C(/C#N)C(=O)CSc1ccc2c(c1)OCCO2,94.9*,18.9,0.8,0.1,-0.8,0.2
Cc1ccc(Cl)cc1N1CCN(S(C)(=O)=O)CC1,46.1,14.9,0.9,0.5,6.9,-6.4
O=S(=O)(Nc1cccc(-c2nc3cccnc3s2)c1)c1ccc2c(c1)OCCO2,2.7,84.6*,0.2,1,-8.6,11.8
O=C(Nc1ccc(S(=O)(=O)NC2CCCCC2)cc1)c1ccc(Br)o1,7.9,23.0,0.8,0.9,-41.1,41.3
COc1ccc(N(CC(=O)N2CCCC(C)C2)S(=O)(=O)c2c(C)nn(C)c2C)cc1 (stereo unspecified),53.4*,37.4,0.6,0.5,3.4,-6.2
c1ccc(CCNc2ncnc3nc[nH]c23)cc1,37.5,13.4,0.9,0.6,0.1,1.4
COc1ccc(NC(=O)/C=C/c2cc(Br)ccc2OC)cc1,20.2,-72.2,1.7,0.8,-5.1,7.7
CC(C)c1ccc(OCc2nc(-c3ccccn3)no2)c(Br)c1,33.6,37.1,0.6,0.7,-9.0,8.5
COc1cc(/C=N\n2cnnc2)ccc1OCC(=O)Nc1ccc(C)cc1,15.8,44.0,0.6,0.8,-4.2,3.9
Fc1cccc2sc(N3CCCCC3)nc12,60.4*,7.5,0.9,0.4,-11.2,12.7
Cc1ccc(Sc2c(C(=O)Nc3ccc(F)cc3F)c(C(F)(F)F)nn2C)cc1,19.1,8.1,0.9,0.8,x,x
COCc1nnc(SCC(=O)NC(C)c2ccccc2)n1-c1ccccc1 (stereo unspecified),59.4*,55.2*,0.4,0.4,-0.8,2.0
CCOC(=O)COc1ccc2c(c1)C(=O)CC1(CCCCC1)O2,14.3,2.9,1,0.9,-10.7,9.5
Cc1ccccc1OCCn1cc(/C(N)=N/O)c2ccccc21,67.4*,22.6,0.8,0.3,10.3,-10.0
CC(C)CC1C(C#N)=C(N)Oc2n[nH]c(-c3cccs3)c21 (stereo unspecified),67.0*,21.7,0.8,0.3,-1.0,-1.9
SMILES,CYP2C19 inhib,CYP2C9 inhib,CYP2C9 activ,CYP2C19 act,sEH act,sEH inh
CC(Oc1ccc(Cl)cc1Cl)C(=O)NCCCn1ccnc1 (stereo unspecified),100.4*,98.6*,0,0,0.1,3.1
O=C(NCN1C(=O)C2C3C=CC(C3)C2C1=O)OC1CCCCC1 (stereo unspecified),25.0,5.5,0.9,0.8,x,x
Cc1ccc(C)c(C(=O)C(C)OC(=O)c2cccn2C)c1 (stereo unspecified),9.4,20.8,0.8,0.9,x,x
O=C(Nc1ccc(F)cc1F)c1cc(-c2ccco2)on1,-3.3,-70.8,1.7,1,-7.9,9.8
Oc1ccc(/C=N/Nc2cccc3cccnc23)c(O)c1,4.9,-204.8,3*,1,-1.1,1.1
Cc1oc(-c2ccccc2F)nc1CS(=O)CC(=O)NCc1cccs1 (stereo unspecified),53.3*,63.2*,0.4,0.5,x,x
c1ccc2c(c1)ncn2-c1ncnc2sc3c(c12)CCCC3,69.9*,32.4,0.7,0.3,-9.5,12.6
CCOC(=O)c1cnc(SC2CC(=O)N(c3ccccc3)C2=O)nc1N (stereo unspecified),10.9,28.0,0.7,0.9,-1.8,0.7
O=C(CSc1ccc2nnc(-c3ccccn3)n2n1)Nc1ccc2c(c1)OCO2,2.3,30.6,0.7,1,-7.0,6.2
Cc1ccc(NC(=O)c2cc(S(=O)(=O)N3CCCCC3)cs2)cc1,19.2,68.2*,0.3,0.8,-46.7,48.2
Cc1ccc(/C=C/c2nc3ccccc3s2)s1,72.1*,24.4,0.8,0.3,5.9,-3.5
COc1ccccc1N1CCN(C(=O)C2c3ccccc3Oc3ccccc32)CC1,98.1*,99.9*,0,0,x,x
Cc1cc(C(F)F)nn1CC(=O)NCc1ccc(Cl)cc1Cl,x,x,x,x,-19.9,18.9
N#Cc1cc2sc3nc4ccccc4n3c2cc1C#N,-11.9,9.3,0.9,1.1,0.5,-2.4
Cc1ccc(N(CN2CCCC2=O)C(=O)c2ccc(OC(C)C)cc2)cc1,33.9,13.1,0.9,0.7,5.3,-3.6
COc1ccc(CNC(=O)CSc2ncn[nH]2)cc1,64.9*,-14.7,1.1,0.4,-11.4,9.7
COc1ccc(Cc2nnc(NC(=O)c3c(-c4ccccc4)noc3C)s2)cc1,84.0*,93.1*,0.1,0.2,-9.3,8.8
COc1ccccc1N1CCN(C(=O)c2oc3cc(C)c(C)cc3c2C)CC1,43.9,73.6*,0.3,0.6,1.3,-2.1
CCc1cc2c(=O)n(N)c(CCC(=O)O)nc2s1,-6.0,-3.5,1,1.1,3.1,-4.6
O=C(Nc1ccc2oc(-c3ccncc3)nc2c1)c1cccs1,27.5,85.0*,0.2,0.7,-43.9,42.7
COc1ccc(N(CC(=O)N2CCc3ccccc3C2)S(C)(=O)=O)cc1OC,16.5,-6.3,1.1,0.8,-7.4,5.7
Cc1nc(SCC(=O)N2CCc3ccccc32)n[nH]1,-6.7,-12.5,1.1,1.1,-6.5,8.3
Cc1nn(C)c(C)c1CN(C)S(=O)(=O)c1ccc2ccccc2c1,x,x,x,x,-3.5,3.5
COc1cc2cc(C(N)=O)c(N)nc2cc1OC,-11.3,-4.2,1,1.1,6.0,-2.9
Cc1ccc(C(=O)NCCCN2CCOCC2)cc1,x,x,x,x,24.4,-24.8

# High-throughput results from PubChem.
